Of roughly 7,900 targets only a part is listed; those with a hit were picked by preference. About 0.6% of all pairs of compound and target were hits.
Assays:
Experiment in all cases: log2 fold change, soluble protein after heating vs DMSO (PISA); higher = thermal stabilisation; K562 cells, 10 uM, 30 min; active = over 0.2 and 3.5 SD of the protein, either way, in both replicates (recomputed)
[1] = compound: C#Cc1cccc(Nc2ncnc3cc(OCCOC)c(OCCOC)cc23)c1 [erlotinib]
Procedure, shortened: (§1)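 Aliquots of K562 cells (2×10^6 cells/mL) treated with 10 μM compound for 30 min were heated for 3 min over 48°C-58°C. After pooling and extraction in PBS with 0.5% NP-40 at 4°C, soluble protein from a 21,000xg, 90 min spin was quantified by TMTpro 16plex LC-MS/MS with channel sums equalised. Thermal stability is expressed against control samples, from duplicates, as a log2 fold change.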

[2] = compound: C/C(=N\NC(=O)C1=CC(=CC=C1)S(=O)(=O)N2CCOCC2)/C3=C(C=CC(=C3)Cl)O
Procedure, shortened: as §1

[3] = compound: C1=CC(=C(C=C1Cl)C2=NC3=NC=CN=C3C(=N2)NC4=CC=NC=C4)F
Procedure, shortened: as §1

[4] = compound: C1=CC(=CC=C1C2=NC3=C(N2)C=C(C=C3)C(=O)N)OC4=CC=C(C=C4)Cl
Procedure, shortened: as §1

[5] = compound: C1=CC2=C(C=CC(=C2)/C=C\3/C(=O)NC(=NCC4=CC=CS4)S3)N=C1
Procedure, shortened: as §1

[6] = compound: C1=CC2=NC=CN=C2C=C1/C=C/3\C(=O)NC(=O)S3
Procedure, shortened: as §1

[7] = compound: C1=CC=C(C=C1)C2=NC(=C(N2)C3=CC=NC=C3)C4=CC(=C(C=C4)Cl)O
Procedure, shortened: as §1

[8] = compound: C1=CC=C2C(=C1)C3=NNC4=CC=CC(=C43)C2=O
Procedure, shortened: as §1

[9] = compound: C1CCN(C1)C(=O)NC2=CC=CC(=C2)NC3=NC=C(C(=N3)NCCC4=CN=CN4)Br
Procedure, shortened: as §1

[10] = compound: C1CN(CCC1(CC2=CC=C(C=C2)Cl)N)C3=NC=NC4=C3C=CN4
Procedure, shortened: as §1

Measured: log2 fold change

PEX16 isoform 2 (UniProt Q9Y5Y5)
inactive: [1] 0.081 | [2] -0.044 | [3] 0.147 | [4] 0.013 | [5] 0.085 | [6] 0.06 | [7] 0.008 | [8] -0.004 | [9] -0.031 | [10] 0.051

PIP4P1 isoform 2 (UniProt Q86T03)
inactive: [1] 0.057 | [2] 0.001 | [3] 0.052 | [4] -0.014 | [5] -0.104 | [6] 0.068 | [7] 0.002 | [8] 0.035 | [9] -0.028 | [10] 0.101

POLR2E (UniProt P19388)
inactive: [1] 0.022 | [2] 0.021 | [3] 0.038 | [4] 0.057 | [5] -0.054 | [6] 0.007 | [7] 0.013 | [8] -0.02 | [9] -0.01 | [10] 0.011

PTPA (UniProt A6PVN8)
inactive: [1] -0.061 | [2] 0.21 | [3] -0.107 | [4] 0.367 | [5] 0.088 | [6] 0.031 | [7] 0.063 | [8] 0.065 | [9] 0.01 | [10] 0.031

POMK (UniProt Q9H5K3)
UniProt Q9H5K3, sequence (Q9H5K3 whole entry, looked up): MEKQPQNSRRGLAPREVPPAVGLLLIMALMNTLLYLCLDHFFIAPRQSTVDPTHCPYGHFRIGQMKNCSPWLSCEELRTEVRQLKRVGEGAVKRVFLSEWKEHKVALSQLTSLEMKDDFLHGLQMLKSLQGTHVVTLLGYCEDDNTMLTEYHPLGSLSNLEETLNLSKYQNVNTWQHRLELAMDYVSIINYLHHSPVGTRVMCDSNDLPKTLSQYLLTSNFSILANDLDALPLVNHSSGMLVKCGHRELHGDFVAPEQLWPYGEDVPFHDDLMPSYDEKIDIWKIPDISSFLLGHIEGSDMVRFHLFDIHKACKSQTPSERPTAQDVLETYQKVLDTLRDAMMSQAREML
inactive: [1] -0.091 | [2] -0.007 | [3] 0.019 | [4] 0.005 | [5] -0.01 | [6] 0.071 | [7] 0.005 | [8] -0.019 | [9] 0.006 | [10] 0.005

PCBP2 isoform 3 (UniProt Q15366)
inactive: [1] -0.01 | [2] 0.087 | [3] 0.038 | [4] -0.039 | [5] 0.019 | [6] 0.025 | [7] 0.063 | [8] 0.017 | [9] -0.039 | [10] 0.01

PLSCR1 (UniProt O15162)
inactive: [1] -0.023 | [2] 0.03 | [3] 0.089 | [4] 0.077 | [5] -0.004 | [6] 0.022 | [7] 0.061 | [8] -0.04 | [9] -0.008 | [10] 0.05

PDE4DIP isoform 4 (UniProt Q5VU43)
UniProt Q5VU43, sequence (Q5VU43 whole entry, looked up): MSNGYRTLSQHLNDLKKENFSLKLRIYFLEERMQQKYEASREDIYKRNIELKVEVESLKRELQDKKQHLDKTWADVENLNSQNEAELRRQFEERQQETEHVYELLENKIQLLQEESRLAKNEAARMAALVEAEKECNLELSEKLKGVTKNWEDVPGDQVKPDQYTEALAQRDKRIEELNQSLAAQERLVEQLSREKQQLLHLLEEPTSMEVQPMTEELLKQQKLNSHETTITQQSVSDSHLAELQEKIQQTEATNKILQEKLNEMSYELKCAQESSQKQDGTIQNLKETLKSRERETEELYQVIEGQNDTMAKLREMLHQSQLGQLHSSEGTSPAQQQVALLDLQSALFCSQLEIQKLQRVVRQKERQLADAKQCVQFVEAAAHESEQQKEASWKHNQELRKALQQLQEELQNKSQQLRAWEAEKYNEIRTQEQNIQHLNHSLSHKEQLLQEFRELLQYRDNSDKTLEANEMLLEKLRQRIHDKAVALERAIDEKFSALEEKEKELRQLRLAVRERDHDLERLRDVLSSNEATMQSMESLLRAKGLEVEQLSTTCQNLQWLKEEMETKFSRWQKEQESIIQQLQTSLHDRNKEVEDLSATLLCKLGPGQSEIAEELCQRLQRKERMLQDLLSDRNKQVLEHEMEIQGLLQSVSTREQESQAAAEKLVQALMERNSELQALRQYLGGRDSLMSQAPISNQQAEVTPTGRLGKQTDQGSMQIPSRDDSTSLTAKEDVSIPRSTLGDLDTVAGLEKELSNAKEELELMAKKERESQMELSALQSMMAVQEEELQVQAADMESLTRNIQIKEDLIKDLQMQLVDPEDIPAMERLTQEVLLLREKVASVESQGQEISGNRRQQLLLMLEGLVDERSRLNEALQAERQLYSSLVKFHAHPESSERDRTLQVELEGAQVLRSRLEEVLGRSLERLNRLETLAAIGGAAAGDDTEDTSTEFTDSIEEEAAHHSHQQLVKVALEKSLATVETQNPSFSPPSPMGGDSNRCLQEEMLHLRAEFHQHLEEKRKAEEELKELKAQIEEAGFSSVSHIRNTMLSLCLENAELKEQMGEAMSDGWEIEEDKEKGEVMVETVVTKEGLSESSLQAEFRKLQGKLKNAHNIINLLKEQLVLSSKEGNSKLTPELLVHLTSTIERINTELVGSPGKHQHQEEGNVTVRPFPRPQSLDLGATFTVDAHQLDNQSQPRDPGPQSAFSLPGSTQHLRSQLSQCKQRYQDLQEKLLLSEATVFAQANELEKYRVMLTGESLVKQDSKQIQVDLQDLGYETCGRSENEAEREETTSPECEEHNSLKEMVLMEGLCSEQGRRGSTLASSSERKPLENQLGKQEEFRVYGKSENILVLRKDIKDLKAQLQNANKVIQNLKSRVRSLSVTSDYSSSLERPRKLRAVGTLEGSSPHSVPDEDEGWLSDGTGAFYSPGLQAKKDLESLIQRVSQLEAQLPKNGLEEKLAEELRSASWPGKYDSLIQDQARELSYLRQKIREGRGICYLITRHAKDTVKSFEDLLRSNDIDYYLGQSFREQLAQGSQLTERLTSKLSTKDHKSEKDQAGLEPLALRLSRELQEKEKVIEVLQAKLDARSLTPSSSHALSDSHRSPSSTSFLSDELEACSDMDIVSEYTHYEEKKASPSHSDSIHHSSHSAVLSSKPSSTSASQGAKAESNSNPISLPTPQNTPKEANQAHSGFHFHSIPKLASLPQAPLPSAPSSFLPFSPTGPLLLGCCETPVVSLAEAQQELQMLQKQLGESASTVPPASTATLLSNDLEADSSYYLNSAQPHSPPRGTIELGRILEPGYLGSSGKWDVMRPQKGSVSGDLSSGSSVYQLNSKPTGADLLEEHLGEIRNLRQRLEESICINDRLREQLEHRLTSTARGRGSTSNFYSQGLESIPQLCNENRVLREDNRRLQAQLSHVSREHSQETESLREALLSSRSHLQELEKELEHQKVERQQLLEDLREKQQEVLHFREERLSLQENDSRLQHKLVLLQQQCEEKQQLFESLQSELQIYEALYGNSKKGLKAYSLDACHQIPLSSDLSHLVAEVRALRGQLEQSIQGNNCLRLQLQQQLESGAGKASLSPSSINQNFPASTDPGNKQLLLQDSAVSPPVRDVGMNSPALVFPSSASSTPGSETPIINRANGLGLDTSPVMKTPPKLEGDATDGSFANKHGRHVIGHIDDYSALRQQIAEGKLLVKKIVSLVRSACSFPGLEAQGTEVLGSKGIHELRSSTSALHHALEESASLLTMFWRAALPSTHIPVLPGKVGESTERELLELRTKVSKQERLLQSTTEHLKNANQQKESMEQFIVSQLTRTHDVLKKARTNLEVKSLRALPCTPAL
inactive: [1] 0.027 | [2] -0.002 | [3] 0.186 | [4] 0.01 | [5] 0.089 | [6] -0.043 | [7] -0.059 | [8] -0.02 | [9] -0.037 | [10] -0.061

PRKCG (UniProt P05129)
inactive: [1] -0.04 | [2] 0.058 | [3] 0.052 | [4] 0.04 | [5] 0.144 | [6] -0.033 | [7] 0.074 | [8] 0.023 | [9] -0.052 | [10] -0.138

PTMA (UniProt P06454)
inactive: [1] 0.06 | [2] 0.159 | [3] 0.192 | [4] 0.005 | [5] -0.136 | [6] 0.006 | [7] 0.197 | [8] 0.189 | [9] -0.148 | [10] 0.151

PECAM1 (UniProt P16284)
inactive: [1] -0.039 | [2] 0.072 | [3] -0.055 | [4] 0.057 | [5] 0.054 | [6] -0.024 | [7] -0.05 | [8] -0.133 | [9] 0.057 | [10] 0.021

PHKG2 (UniProt P15735)
inactive: [1] -0.067 | [2] -0.078 | [3] 0.021 | [4] -0.003 | [5] -0.055 | [6] -0.113 | [7] 0.034 | [8] 0.076 | [9] -0.159 | [10] 0.029

PITRM1 isoform 2 (UniProt Q5JRX3)
UniProt Q5JRX3, sequence (Q5JRX3 whole entry, looked up): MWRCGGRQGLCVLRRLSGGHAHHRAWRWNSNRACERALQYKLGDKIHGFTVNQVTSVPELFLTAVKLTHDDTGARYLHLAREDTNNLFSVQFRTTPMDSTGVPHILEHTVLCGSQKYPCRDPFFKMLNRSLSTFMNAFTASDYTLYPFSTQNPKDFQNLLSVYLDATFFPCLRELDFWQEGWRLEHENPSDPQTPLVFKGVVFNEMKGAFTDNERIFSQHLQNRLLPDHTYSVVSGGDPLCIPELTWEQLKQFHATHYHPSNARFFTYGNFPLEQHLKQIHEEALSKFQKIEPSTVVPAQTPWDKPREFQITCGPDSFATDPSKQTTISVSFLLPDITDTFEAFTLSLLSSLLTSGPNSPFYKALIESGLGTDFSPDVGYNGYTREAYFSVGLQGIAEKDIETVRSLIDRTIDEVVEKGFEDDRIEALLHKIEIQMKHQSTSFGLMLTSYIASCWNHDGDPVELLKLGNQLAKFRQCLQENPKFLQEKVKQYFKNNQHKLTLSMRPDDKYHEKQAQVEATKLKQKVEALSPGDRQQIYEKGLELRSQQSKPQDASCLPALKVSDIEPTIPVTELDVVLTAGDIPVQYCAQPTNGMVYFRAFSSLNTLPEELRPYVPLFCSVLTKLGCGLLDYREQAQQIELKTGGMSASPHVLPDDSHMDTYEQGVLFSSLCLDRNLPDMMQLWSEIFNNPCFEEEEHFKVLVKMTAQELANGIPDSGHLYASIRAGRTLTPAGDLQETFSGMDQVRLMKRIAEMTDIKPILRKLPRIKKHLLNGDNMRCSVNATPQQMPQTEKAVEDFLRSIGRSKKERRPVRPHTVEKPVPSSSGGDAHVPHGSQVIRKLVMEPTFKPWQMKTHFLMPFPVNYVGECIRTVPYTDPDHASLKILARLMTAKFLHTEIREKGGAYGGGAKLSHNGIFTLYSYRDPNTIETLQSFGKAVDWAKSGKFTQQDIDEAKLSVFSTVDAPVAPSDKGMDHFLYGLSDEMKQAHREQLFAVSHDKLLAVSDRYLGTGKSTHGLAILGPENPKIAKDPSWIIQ
inactive: [1] -0.004 | [2] -0.008 | [3] 0.012 | [4] 0.005 | [5] 0.118 | [6] 0.007 | [7] 0.041 | [8] 0.03 | [9] 0.023 | [10] 0.153

PBK (UniProt Q96KB5)
UniProt Q96KB5, sequence (Q96KB5 whole entry, looked up): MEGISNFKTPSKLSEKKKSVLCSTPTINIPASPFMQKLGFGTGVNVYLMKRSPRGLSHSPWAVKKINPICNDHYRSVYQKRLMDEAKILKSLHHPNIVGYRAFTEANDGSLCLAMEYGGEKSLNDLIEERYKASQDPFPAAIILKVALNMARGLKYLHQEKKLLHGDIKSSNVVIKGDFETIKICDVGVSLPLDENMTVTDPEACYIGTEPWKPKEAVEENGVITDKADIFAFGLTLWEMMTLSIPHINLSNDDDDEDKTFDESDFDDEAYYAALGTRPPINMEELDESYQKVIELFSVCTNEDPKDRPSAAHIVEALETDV
inactive: [1] 0.103 | [2] 0.117 | [3] -0.054 | [4] -0.037 | [5] 0.083 | [6] 0.028 | [7] 0.067 | [8] 0.016 | [9] -0.052 | [10] -0.105

PIGT (UniProt Q969N2)
inactive: [1] -0.045 | [2] 0.037 | [3] 0.002 | [4] 0.034 | [5] 0.009 | [6] -0.001 | [7] 0.011 | [8] 0.018 | [9] -0.006 | [10] -0.003

PRIM2 (UniProt P49643)
UniProt P49643, sequence (P49643 whole entry, looked up): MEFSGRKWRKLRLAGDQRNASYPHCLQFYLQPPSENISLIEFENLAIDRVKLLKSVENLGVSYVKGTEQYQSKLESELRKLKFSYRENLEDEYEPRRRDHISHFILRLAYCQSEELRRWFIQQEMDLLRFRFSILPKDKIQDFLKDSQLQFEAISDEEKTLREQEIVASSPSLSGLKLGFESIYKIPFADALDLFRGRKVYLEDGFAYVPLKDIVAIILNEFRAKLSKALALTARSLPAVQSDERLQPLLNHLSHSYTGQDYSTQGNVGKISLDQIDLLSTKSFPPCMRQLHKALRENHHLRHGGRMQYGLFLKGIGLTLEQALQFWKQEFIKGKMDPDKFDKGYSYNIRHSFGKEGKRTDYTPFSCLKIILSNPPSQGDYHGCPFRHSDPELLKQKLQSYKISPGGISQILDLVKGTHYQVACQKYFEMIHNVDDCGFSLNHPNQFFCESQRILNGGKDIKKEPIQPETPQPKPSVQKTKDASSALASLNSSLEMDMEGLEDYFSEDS
inactive: [1] 0.004 | [2] 0.038 | [3] 0.018 | [4] 0.015 | [5] 0.061 | [6] 0.009 | [7] 0.035 | [8] 0.035 | [9] -0.023 | [10] -0.071

PATL1 (UniProt Q86TB9)
inactive: [1] 0.044 | [2] 0.13 | [3] -0.021 | [4] 0.048 | [5] 0.01 | [6] -0.233 | [7] -0.075 | [8] 0.029 | [9] -0.071 | [10] -0.052

POP1 (UniProt Q99575)
inactive: [1] -0.01 | [2] 0.028 | [3] -0.015 | [4] 0.029 | [5] -0.011 | [6] 0.022 | [7] 0.017 | [8] -0.016 | [9] 0 | [10] -0.01

PARG (UniProt Q86W56)
inactive: [1] 0.063 | [2] 0.067 | [3] 0.034 | [4] -0.015 | [5] 0.063 | [6] 0.059 | [7] 0.043 | [8] 0.063 | [9] -0.079 | [10] -0.071

PPM1G (UniProt O15355)
inactive: [1] 0.117 | [2] 0.118 | [3] 0.009 | [4] -0.017 | [5] 0.024 | [6] 0.035 | [7] -0.052 | [8] -0.022 | [9] -0.011 | [10] -0.065

PRKAR1B (UniProt P31321)
inactive: [1] -0.027 | [2] -0.056 | [3] -0.036 | [4] 0.013 | [5] 0.205 | [6] 0.282 | [7] -0.006 | [8] 0.102 | [9] 0.086 | [10] -0.077

PPOX (UniProt P50336)
UniProt P50336, sequence (P50336 whole entry, looked up): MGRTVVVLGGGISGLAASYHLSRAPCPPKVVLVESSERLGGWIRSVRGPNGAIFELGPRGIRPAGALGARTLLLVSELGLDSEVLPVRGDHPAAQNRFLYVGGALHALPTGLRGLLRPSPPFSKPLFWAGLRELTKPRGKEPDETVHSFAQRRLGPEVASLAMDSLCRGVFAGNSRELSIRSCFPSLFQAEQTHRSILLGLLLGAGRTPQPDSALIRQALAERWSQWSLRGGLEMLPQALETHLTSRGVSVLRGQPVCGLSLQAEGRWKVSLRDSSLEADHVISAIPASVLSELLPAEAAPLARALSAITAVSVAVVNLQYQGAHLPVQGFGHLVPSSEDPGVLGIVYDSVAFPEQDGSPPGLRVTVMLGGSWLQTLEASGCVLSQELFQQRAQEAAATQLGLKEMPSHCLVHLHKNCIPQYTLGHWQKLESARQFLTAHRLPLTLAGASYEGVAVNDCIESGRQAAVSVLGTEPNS
inactive: [1] 0.112 | [2] 0.415 | [3] 0.156 | [4] 0.416 | [5] 0.039 | [6] -0.004 | [7] 0.095 | [8] 0.013 | [9] 0.051 | [10] -0.011

PSMC2 (UniProt P35998)
inactive: [1] -0.05 | [2] -0.054 | [3] -0.057 | [4] 0.008 | [5] -0.001 | [6] -0.03 | [7] 0.019 | [8] 0.02 | [9] -0.007 | [10] -0.031

QKI (UniProt Q96PU8)
inactive: [1] -0.011 | [2] 0.051 | [3] -0.008 | [4] 0.003 | [5] 0.028 | [6] 0.007 | [7] -0.002 | [8] -0.032 | [9] -0.025 | [10] -0.007

PEA15 isoform 2 (UniProt Q15121)
inactive: [1] 0.001 | [2] 0.042 | [3] 0.056 | [4] 0.026 | [5] -0.014 | [6] 0.055 | [7] -0.006 | [8] 0.072 | [9] 0.016 | [10] -0.064

PLBD1 (UniProt Q6P4A8)
inactive: [1] 0.05 | [2] -0.008 | [3] 0.024 | [4] 0.037 | [5] 0.09 | [6] 0.024 | [7] 0.036 | [8] -0.01 | [9] 0.037 | [10] 0.009

POLD1 (UniProt P28340)
inactive: [1] 0.063 | [2] 0.039 | [3] -0.009 | [4] -0.016 | [5] 0.023 | [6] -0.024 | [7] 0.05 | [8] -0.058 | [9] -0.02 | [10] -0.022

QRICH1 (UniProt Q2TAL8)
inactive: [1] 0.066 | [2] 0.361 | [3] -0.023 | [4] 0 | [5] 0.282 | [6] 0.059 | [7] -0.053 | [8] -0.007 | [9] 0.014 | [10] -0.076

PTP4A1 (UniProt Q93096)
inactive: [1] 0.053 | [2] 0.083 | [3] 0.134 | [4] 0.037 | [5] -0.042 | [6] 0.038 | [7] 0.062 | [8] 0.027 | [9] -0.096 | [10] -0.127

PRKAR1A (UniProt P10644)
inactive: [1] 0.078 | [2] -0.084 | [3] -0.037 | [4] -0.027 | [5] 0.116 | [6] 0.018 | [7] 0.066 | [8] 0.139 | [9] 0.128 | [10] -0.017
